# Assay results reported in PubChem BioAssay (Tox21).
# Several values for one entry are separate records, joined by “and”; a condition that tells them apart may be missing. Equal values may be shown once. Inconclusive results are not listed. A call without a number means that no potency is given here. Where a structure was tested more than once in an assay, its records may differ in their call. Activity calls are given as the source filed them. Unless noted, calls follow the shape of the dose curve; as a rule, active = well fitted curve in the direction sought with a large enough effect in the repeat runs; inconclusive = weak or mixed curves; inactive = no such curve, though single readings can be large; an effect the other way counts as inactive or inconclusive.
# Columns and labels:
# [1] = A CellTox Green Cytotoxicity Assay to monitor cytotoxicity in HepG2 cells - 8 hour (AID 1224890); also: nearly all actives have a fitted effect of over 45% in size; also: potency is read from the fitted curve at half-maximal effect
# Method in brief: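 HepG2 cells were seeded together with the CellTox Green dye at 600 cells/well, left 5 h at 37 C/5% CO2, then given compounds in DMSO. Fluorescence from dye bound to dead-cell DNA was read repeatedly over 40 h of treatment at 37 C.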
# [2] = qHTS assay to identify small molecule antagonists of the estrogen receptor alpha (ER-alpha) signaling pathway using the BG1 cell line in the presence of 0.1 nM 17-beta-estradiol - cell viability counter screen (AID 1259241); also: nearly all actives have a fitted effect of over 40% in size; also: potency is read from the fitted curve at half-maximal effect
# Method in brief: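 Live-cell protease activity (CellTiter-Fluor fluorescence, 30 min) was read in the same wells after VM7Luc4E2 cells had been exposed to compounds with 0.1 nM 17beta-estradiol for 22 hr at 37C.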
# [3] = biological target: Estrogen receptor (Homo sapiens) (UniProt P03372); assay: qHTS assay to identify small molecule antagonists of the estrogen receptor alpha (ER-alpha) signaling pathway using the BG1 cell line in the presence of 0.1 nM 17-beta-estradiol (AID 1259244); also: nearly all actives have a fitted effect of over 50% in size
# Method in brief: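 VM7Luc4E2 cells (endogenous full-length ER-alpha, stable 4xERE-luciferase) were grown 5 days in phenol red-free medium with charcoal-stripped FBS, then exposed 22 h at 37C to compounds plus 0.1 nM (final) 17beta-estradiol; ONE-Glo luminescence read-out.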
# [4] = qHTS assay to identify small molecule phospholipidosis (PLD) inducers (AID 1259344; active = well fitted curve in the direction sought with a large enough effect; an effect the other way counts as inactive or inconclusive)
# Method in brief: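 HepG2 cells on collagen I, attached 4 h at 37 C, were co-treated with compound and LipidTOX Red dye for 24 h at 37 C, then fixed with paraformaldehyde plus Hoechst 33342 and imaged by high-content microscopy for phospholipid accumulation.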
# [5] = qHTS assay to identify small molecule HDAC inhibitors (AID 1259364); also: nearly all actives have a fitted effect of over 45% in size; also: potency is read from the fitted curve at half-maximal effect
# Method in brief: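 Wild-type HCT-116 cells were plated overnight, exposed to compounds for 2 h at 37 °C, then given HDAC-Glo class I/II luminogenic reagent for 30 min at room temperature before luminescence was read.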
# [6] = qHTS assay to identify small molecule HDAC inhibitors - cell viability counter screen (AID 1259365); also: series mostly up to about 92 µM; nearly all actives have a fitted effect of over 50% in size
# Method in brief: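 HCT-116 (wild type), 1,500 cells/well, overnight 37C/5% CO2; compound in DMSO 2hr; CellTiter-Glo 30min RT; luminescence read.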
# [7] = qHTS assay to identify small molecule agonists of the sonic hedgehog signaling (Shh) pathway - cell viability counter screen (AID 1259366); also: nearly all actives have a fitted effect of over 50% in size; also: potency is read from the fitted curve at half-maximal effect
# Method in brief: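 CellTiter-Fluor fluorescence read-out, 1 hr at 37C, added after 23hr compound exposure. Cells: 3T3 Gli1-Luc, an NIH/3T3 clone with stably integrated Gli1-Luc reporter, plated 4hr before compound.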
# [8] = qHTS assay to identify small molecule agonists of the sonic hedgehog signaling (Shh) pathway (AID 1259368; calls by dose curve; also: series mostly up to about 92 µM; nearly all actives have a fitted effect of over 15% in size)
# Method in brief: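 NIH/3T3-derived 3T3Gli1-Luc cells carrying a stably integrated Gli1 response element–firefly luciferase reporter were plated, left 4 hr at 37 C, then given compounds in DMSO for 24 hr. Luminescence was read 30 min after adding luciferase reagent.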
# [9] = qHTS assay to identify small molecule antagonists of the sonic hedgehog signaling (Shh) pathway (AID 1259369; calls by dose curve; also: nearly all actives have a fitted effect of over 45% in size; also: potency is read from the fitted curve at half-maximal effect)
# Method in brief: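 NIH/3T3-derived 3T3Gli1-Luc cells with stably integrated Gli1-Luc reporter were preincubated 4hr at 37 C, then given compounds in DMSO plus Shh conditioned medium and incubated 24hr. Firefly luciferase luminescence read after 30min reagent at room temperature.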
# [10] = biological target: Estrogen receptor beta (Homo sapiens) (UniProt Q92731); assay: qHTS assay to identify small molecule agonists of the estrogen receptor beta (ER-beta) signaling pathway (AID 1259377; active = well fitted activation curve with a large enough effect in the signal ratio in the repeat runs, not every such curve was filed as active; the % refers to the signal ratio)
# Method in brief: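 Beta-lactamase reporter readout: fluorescence of LiveBLAzer B/G FRET substrate after 2 h at room temperature, following 16 h compound treatment of ER-beta-UAS-bla HEK293T cells at 37C in 2% charcoal-stripped FBS medium.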
# [11] = biological target: Estrogen receptor beta (Homo sapiens) (UniProt Q92731); assay: qHTS assay to identify small molecule antagonists of the estrogen receptor beta (ER-beta) signaling pathway (AID 1259378; active = well fitted inhibition curve with a large enough effect in the signal ratio in the repeat runs, not every such curve was filed as active; the % refers to the signal ratio; also: potency is read from the fitted curve at half-maximal effect)
# Method in brief: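 ER-beta-UAS-bla HEK293T (GripTite) cells in 2% charcoal-stripped FBS medium were preincubated 6 hr at 37C, dosed with compound, then stimulated with 1 nM E2 (final) for 16 hr; beta-lactamase reporter read by B/G FRET fluorescence after 2 hr substrate loading.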
# [12] = qHTS assay to identify small molecule agonists of the androgen receptor (AR) signaling pathway in the presence of an antagonist - cell viability counter screen (AID 1259379); also: nearly all actives have a fitted effect of over 25% in size; also: potency is read from the fitted curve at half-maximal effect
# Method in brief: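 MDA-kb2 human breast carcinoma cells (stable MMTV-luciferase, AR/GR responsive) were seeded 3,000 cells/well, pre-incubated 5 hr at 37C without CO2, then given 3.0uM nilutamide and compounds at 15 concentrations for 16 hr. Viability was read by CellTiter-Fluor fluorescence.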
# [13] = qHTS assay to identify small molecule agonists of the estrogen receptor beta (ER-beta) signaling pathway - cell viability counter screen (AID 1259380); also: nearly all actives have a fitted effect of over 30% in size; also: potency is read from the fitted curve at half-maximal effect
# Method in brief: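 ER-beta-UAS-bla HEK293T cells in medium with 2% charcoal-stripped FBS were preincubated 6 hr at 37C, dosed with compound in DMSO for 16 hr, then after the bla read, CellTiter-Glo was added for 30 min at room temperature; luminescence recorded.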
# [14] = qHTS assay to identify small molecule antagonists of the estrogen receptor beta (ER-beta) signaling pathway - cell viability counter screen (AID 1259382); also: series mostly up to about 92 µM; nearly all actives have a fitted effect of over 55% in size
# Method in brief: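 ER-beta-UAS-bla HEK293T cells (2,000/well, 2% charcoal-stripped FBS) were pre-incubated 6 hr at 37C, then given compound plus 1nM final 17-beta-estradiol for 16 hr. Viability was read in the same wells by CellTiter-Glo luminescence after 30 min at room temperature.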
# [15] = biological target: Estrogen receptor (Homo sapiens) (UniProt P03372); assay: qHTS assay to identify small molecule agonists of the estrogen receptor alpha (ER-alpha) signaling pathway in the presence of an antagonist (AID 1259383; calls by dose curve; also: top concentration of the series differs between compounds; nearly all actives have a fitted effect of over 15% in size)
# Method in brief: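 VM7Luc4E2 cells (endogenous full-length ER-alpha, 4×ERE-luciferase) were precultured 5 days in phenol red-free medium with 10% charcoal-stripped FBS, given 10.0nM ICI-182,780 (final), then treated with compounds at 15 concentrations for 22hr at 37C; luminescence read with ONE-Glo.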
# [16] = qHTS assay to identify small molecule agonists or antagonists of the thyroid stimulating hormone receptor (TSHR) signaling pathway - wild type cell line counter screen (AID 1259384; calls by dose curve)
# Method in brief: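 Wild-type HEK293 cells were plated 18 h at 37 C/5% CO2, pin-dosed with compound plus Ro20-1724 medium, held 30 min at room temperature, then given cAMP-d2 and anti-cAMP-cryptate; fluorescence was read after 1 h. Fifteen concentrations, triplicate.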
# [17] = qHTS assay to identify small molecule antagonists of the androgen receptor (AR) signaling pathway using the MDA cell line in the presence of 0.5 nM R1881 - cell viability counter screen (AID 1259242); also: nearly all actives have a fitted effect of over 45% in size
# Method in brief: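 MDA-kb2 cells (human breast carcinoma, stably carrying MMTV-luciferase reporter) were exposed to compounds with 0.5 nM R1881 (final) for 16 hr at 37C, 0% CO2; viability then read as live-cell protease fluorescence (CellTiter-Fluor, 30 min) in the same wells.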
# [18] = qHTS assay to identify small molecule antagonists of the sonic hedgehog signaling (Shh) pathway - cell viability counter screen (AID 1259367); also: nearly all actives have a fitted effect of over 55% in size; also: potency is read from the fitted curve at half-maximal effect
# Method in brief: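 NIH/3T3-derived Gli1-Luc reporter cells (2,000 per well) rested 4 hr at 37 C, then received DMSO compounds plus conditioned medium. After 23 hr of treatment, CellTiter-Fluor was added for 1 hr at 37C and fluorescence read.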
# [19] = biological target: Androgen receptor (Homo sapiens) (UniProt P10275); assay: qHTS assay to identify small molecule agonists of the androgen receptor (AR) signaling pathway in the presence of an antagonist (AID 1259381; calls by dose curve; also: nearly all actives have a fitted effect of over 15% in size)
# Method in brief: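 MDA-kb2 human breast carcinoma cells carrying an MMTV-luciferase reporter (AR- and GR-responsive) were treated with compounds at 15 concentrations plus 3.0uM final nilutamide for 16hr at 37C without CO2; luminescence was read after ONE-Glo addition.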
# Estrogen receptor (Homo sapiens), sequence (P03372 whole entry, looked up): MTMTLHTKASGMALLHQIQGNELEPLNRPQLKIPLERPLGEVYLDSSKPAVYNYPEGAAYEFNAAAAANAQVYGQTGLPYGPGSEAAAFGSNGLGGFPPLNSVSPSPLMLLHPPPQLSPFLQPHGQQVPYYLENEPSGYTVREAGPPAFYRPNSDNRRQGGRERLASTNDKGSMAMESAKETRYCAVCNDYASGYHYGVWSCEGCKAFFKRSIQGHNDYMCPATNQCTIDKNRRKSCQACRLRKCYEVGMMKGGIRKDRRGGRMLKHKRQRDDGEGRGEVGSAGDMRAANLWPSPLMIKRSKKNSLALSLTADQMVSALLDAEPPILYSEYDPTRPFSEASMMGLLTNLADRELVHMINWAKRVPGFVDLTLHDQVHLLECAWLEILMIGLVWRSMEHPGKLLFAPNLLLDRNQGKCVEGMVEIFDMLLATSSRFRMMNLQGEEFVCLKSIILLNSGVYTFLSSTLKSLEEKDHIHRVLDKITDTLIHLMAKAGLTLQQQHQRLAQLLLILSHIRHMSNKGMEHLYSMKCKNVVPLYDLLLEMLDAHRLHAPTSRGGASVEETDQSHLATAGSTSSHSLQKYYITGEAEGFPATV
# Estrogen receptor beta (Homo sapiens), sequence (Q92731 whole entry, looked up): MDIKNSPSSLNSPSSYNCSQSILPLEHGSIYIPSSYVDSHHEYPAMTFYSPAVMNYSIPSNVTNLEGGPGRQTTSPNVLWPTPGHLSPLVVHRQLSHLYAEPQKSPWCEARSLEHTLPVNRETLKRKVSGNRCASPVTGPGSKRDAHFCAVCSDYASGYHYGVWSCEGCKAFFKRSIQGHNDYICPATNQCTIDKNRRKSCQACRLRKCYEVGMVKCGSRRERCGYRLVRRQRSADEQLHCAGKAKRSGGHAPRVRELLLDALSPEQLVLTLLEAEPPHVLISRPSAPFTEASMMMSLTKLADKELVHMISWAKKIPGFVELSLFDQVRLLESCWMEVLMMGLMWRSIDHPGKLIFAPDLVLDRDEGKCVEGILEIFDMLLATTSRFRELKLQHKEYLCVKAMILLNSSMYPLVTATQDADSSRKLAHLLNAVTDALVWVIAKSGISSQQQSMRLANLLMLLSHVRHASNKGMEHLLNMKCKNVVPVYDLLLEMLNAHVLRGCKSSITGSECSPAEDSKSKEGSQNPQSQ
# Androgen receptor (Homo sapiens), sequence (P10275 whole entry, looked up): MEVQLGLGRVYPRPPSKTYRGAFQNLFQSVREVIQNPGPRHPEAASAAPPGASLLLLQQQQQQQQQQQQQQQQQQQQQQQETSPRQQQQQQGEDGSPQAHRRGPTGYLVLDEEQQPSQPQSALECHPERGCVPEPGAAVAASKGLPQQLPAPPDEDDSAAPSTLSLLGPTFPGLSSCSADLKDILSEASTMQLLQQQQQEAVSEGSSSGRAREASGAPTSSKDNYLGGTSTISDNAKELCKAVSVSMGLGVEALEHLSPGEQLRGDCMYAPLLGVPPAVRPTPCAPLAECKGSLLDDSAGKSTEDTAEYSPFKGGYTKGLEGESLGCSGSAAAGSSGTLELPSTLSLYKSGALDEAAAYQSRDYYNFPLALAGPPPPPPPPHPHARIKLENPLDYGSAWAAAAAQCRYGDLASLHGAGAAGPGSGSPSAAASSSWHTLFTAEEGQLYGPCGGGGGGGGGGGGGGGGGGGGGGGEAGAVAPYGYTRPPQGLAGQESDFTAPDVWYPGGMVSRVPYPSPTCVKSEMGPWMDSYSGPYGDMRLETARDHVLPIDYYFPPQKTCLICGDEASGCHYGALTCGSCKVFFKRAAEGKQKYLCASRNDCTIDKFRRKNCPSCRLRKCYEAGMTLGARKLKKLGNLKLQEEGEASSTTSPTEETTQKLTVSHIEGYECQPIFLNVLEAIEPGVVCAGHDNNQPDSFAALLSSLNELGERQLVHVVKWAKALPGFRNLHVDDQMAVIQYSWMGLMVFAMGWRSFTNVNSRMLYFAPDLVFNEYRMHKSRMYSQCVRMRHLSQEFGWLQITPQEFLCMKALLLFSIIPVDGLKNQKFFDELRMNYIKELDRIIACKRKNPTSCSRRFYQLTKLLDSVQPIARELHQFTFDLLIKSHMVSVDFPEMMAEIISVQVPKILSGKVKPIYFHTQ
compound,measurement,setting,value
COc1cccc2c1C(=O)c1c(O)c3c(c(O)c1C2=O)C[C@@](O)(C(=O)CO)C[C@@H]3O[C@H]1C[C@H](N)[C@H](O)[C@H](C)O1,Potency,[1],inactive
same,Potency,[2],11.9 µM (active)
same,Potency,[3],inactive
same,Potency,[4],inactive
same,Potency,[5],inactive and 11.9 µM (active)
same,outcome,[6],inactive
same,Potency,[7],967 nM (active) and 9.44 µM (active)
same,Potency,[8],inactive
same,Potency,[9],38.5 nM (active) and 531 nM (active)
same,Potency,[10],inactive
same,Potency,[11],1.93 µM (active) and 11.9 µM (active)
same,Potency,[12],15.3 µM (active) and 11.9 µM (active)
same,Potency,[13],inactive and 473 nM (active)
same,Potency,[14],inactive
same,Potency,[15],inactive
same,outcome,[16],inactive
CN(C)C(=N)N=C(N)N,Potency,[1],inactive
same,Potency,[2],inactive
same,Potency,[17],inactive
same,Potency,[4],inactive
same,Potency,[5],inactive
same,outcome,[6],inactive
same,Potency,[7],inactive
same,Potency,[18],inactive
same,Potency,[8],inactive
same,Potency,[9],inactive
same,Potency,[12],inactive
same,Potency,[14],inactive
same,outcome,[16],inactive
O=C(c1ccccc1)c1ccccc1O,Potency,[1],inactive
same,Potency,[2],inactive
same,Potency,[17],inactive
same,Potency,[5],inactive
same,outcome,[6],inactive
same,Potency,[7],inactive
same,Potency,[18],inactive
same,Potency,[8],inactive
same,Potency,[9],inactive
same,Potency,[10],inactive
same,Potency,[11],inactive
same,Potency,[13],inactive
same,outcome,[19],inactive
same,Potency,[14],inactive
same,outcome,[16],inactive
CC(C)CC(C)(O)C#CC(C)(O)CC(C)C (stereo not given),Potency,[1],inactive
same,Potency,[2],inactive
same,Potency,[17],inactive
same,Potency,[5],inactive
same,outcome,[6],inactive
same,Potency,[7],13.4 µM (active) and inactive
same,Potency,[18],30 µM (active) and inactive
same,Potency,[8],inactive
same,Potency,[9],9.49 µM (active) and inactive
same,Potency,[10],inactive
same,Potency,[11],inactive
same,Potency,[14],inactive
same,outcome,[16],inactive
Brc1cc(Oc2cc(Br)c(Br)c(Br)c2Br)c(Br)c(Br)c1Br,Potency,[1],inactive
same,Potency,[2],inactive
same,Potency,[17],inactive
same,Potency,[5],inactive
same,outcome,[6],inactive
same,Potency,[7],inactive
same,Potency,[8],inactive
same,Potency,[9],inactive
same,Potency,[13],6.89 µM (active) and inactive
same,Potency,[14],inactive
same,outcome,[16],inactive
OC[C@H]1O[C@@H]2O[C@H]3[C@H](O)[C@@H](O)[C@@H](O[C@H]4[C@H](O)[C@@H](O)[C@@H](O[C@H]5[C@H](O)[C@@H](O)[C@@H](O[C@H]6[C@H](O)[C@@H](O)[C@@H](O[C@H]7[C@H](O)[C@@H](O)[C@@H](O[C@H]8[C@H](O)[C@@H](O)[C@@H](O[C@H]1[C@H](O)[C@H]2O)O[C@@H]8CO)O[C@@H]7CO)O[C@@H]6CO)O[C@@H]5CO)O[C@@H]4CO)O[C@@H]3CO,Potency,[1],inactive
same,Potency,[2],inactive
same,Potency,[17],inactive
same,Potency,[4],inactive
same,Potency,[5],inactive
same,outcome,[6],inactive
same,Potency,[7],inactive
same,Potency,[18],inactive
same,Potency,[8],inactive
same,Potency,[9],inactive
same,Potency,[12],inactive
same,Potency,[14],inactive
same,outcome,[16],inactive
Cc1cc2nc3c(=O)[nH]c(=O)nc-3n(C[C@H](O)[C@H](O)[C@H](O)CO)c2cc1C,Potency,[1],43.2 µM (active) and 40.5 µM (active) and 11.7 µM (active)
same,Potency,[4],inactive
same,Potency,[5],inactive
same,outcome,[6],inactive
same,Potency,[8],inactive
same,Potency,[9],inactive
same,Potency,[10],inactive
same,"activity, negative = inhibition",[11],-6.01% [at 19 µM] (inactive)
same,Potency,[14],inactive
same,cAMP activity change,[16],-5.16% [at 18.9 µM] (inactive)
Clc1nc(Cl)c(Cl)c(Cl)c1Cl,Potency,[1],inactive
same,Potency,[2],inactive
same,Potency,[17],inactive
same,Potency,[5],inactive
same,outcome,[6],inactive
same,Potency,[7],inactive
same,Potency,[18],inactive
same,Potency,[8],inactive
same,Potency,[9],inactive
same,Potency,[10],inactive
same,Potency,[11],inactive
same,Potency,[12],61.4 µM (active)
same,Potency,[14],inactive
same,outcome,[16],inactive
